Here are results for seven compounds from PubChem BioAssay (NCI).

Among the test systems are HCT-15 colon; HT29 colon; SNB-75 CNS; SNB-19 CNS; U251 CNS; PC-3 prostate; SK-MEL-5 melanoma; UACC-62 melanoma; LOX IMVI melanoma; SK-MEL-28 melanoma; SK-MEL-2 melanoma; EKVX NSCLC; SN12C renal; UO-31 renal; TK-10 renal; ACHN renal; CAKI-1 renal; A498 renal; CCRF-CEM leukemia; MOLT-4 leukemia.
Experiment in all cases: NCI-60 one-dose screen, 48 h (100 = growth as untreated, 0 = no growth, -100 = all killed)
Conditions in all cases: 10 µM unless noted

The panel holds about 83,000 compounds, 20% with a hit somewhere; the sample as a whole holds those more often.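 Growth was measured after 48 h exposure to one concentration of compound in 96-well plates. Values under 10 count as active.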 A number with no mark means an inactive call. Calls of active or inactive are those of the source.

Regarding `C=C1C(=O)O[C@H]2[C@H]1CC/C(COC(=O)C(=O)c1cn(C)c3ccc(Cl)cc13)=C\CC[C@@]1(C)O[C@@H]21`, the growth is -62.8% (active) in the test on HCT-15 colon; -71.3% (active) in the test on HT29 colon; -98.3% (active) in the test on SNB-75 CNS; -75% (active) with SNB-19 CNS; -95.3% (active) in the test on U251 CNS; -70.5% (active) in the test on PC-3 prostate. Also, the growth was -100% (active) in the test on SK-MEL-5 melanoma; -82.5% (active) in the test with UACC-62 melanoma; -84.5% (active) with LOX IMVI melanoma; -64.6% (active) in the test on SK-MEL-28 melanoma; -60.8% (active) in the test on SK-MEL-2 melanoma; -59.5% (active) with EKVX NSCLC. The growth is -69% (active) with SN12C renal; -93.5% (active) with UO-31 renal; -91.1% (active) with TK-10 renal; -91.8% (active) in the test on ACHN renal; -75.7% (active) in the test with CAKI-1 renal; -96.9% (active) in the test on A498 renal. Further, the results for the growth in the test on CCRF-CEM leukemia and with MOLT-4 leukemia were -34.9% (active) and -15.4% (active), respectively.

For `O=C(c1nn(-c2ccccc2)c2c1CC(NCc1ccc(F)cc1)CC2)N1CCCCC1` (stereo not given), the growth in the test on HCT-15 colon is 99.5%; with HT29 colon, 101%; with SNB-75 CNS, 84.5%; in the test with SNB-19 CNS it was 101%; in the test on U251 CNS it was 95.7%; in the test with PC-3 prostate, 93.5%. Moreover, the growth in the test on SK-MEL-5 melanoma is 96%; with UACC-62 melanoma, 110%; in the test on LOX IMVI melanoma it was 99.1%; with SK-MEL-28 melanoma it was 117%; with SK-MEL-2 melanoma it was 103%; with EKVX NSCLC it was 97.6%. Further, the growth was 105% in the test with SN12C renal; 74.2% in the test on UO-31 renal; 92.5% in the test on TK-10 renal; 104% in the test with ACHN renal; 85% with CAKI-1 renal; 120% with A498 renal. For the same compound, the growth with CCRF-CEM leukemia is 108%; with MOLT-4 leukemia, 73.5%.

Turning to `Cc1c(-c2ccc(O)cc2)n(Cc2ccc(OCCN3CCCCCC3)cc2)c2ccc(O)cc12`, the growth with HCT-15 colon is 20.5%; in the test on HT29 colon, 59.4%; in the test with SNB-75 CNS, 43.4%; with SNB-19 CNS, 88.1%; with U251 CNS, 56.4%; in the test with PC-3 prostate, 76.8%. Besides, the growth with SK-MEL-5 melanoma was 57.2%; with UACC-62 melanoma, 98.3%; with LOX IMVI melanoma it was 39.4%; in the test on SK-MEL-28 melanoma, 92.6%; in the test on SK-MEL-2 melanoma it was 106%; in the test with EKVX NSCLC it was 75.2%. In addition, the growth with SN12C renal was 81%; with UO-31 renal it was 52.6%; in the test on TK-10 renal, 78%; with ACHN renal, 91.9%; in the test with CAKI-1 renal it was 50.6%; in the test with A498 renal, 53.7%. For the same compound, the growth in the test on CCRF-CEM leukemia is 57.5%; with MOLT-4 leukemia, 39.8%.

With `O=S(=O)(Nc1cc(F)cc(Cl)c1)c1ccc(-c2cnc(C3CC3)o2)cc1`, the growth in the test with HCT-15 colon was 25.4%; in the test with HT29 colon it was 4.89% (active); with SNB-75 CNS, -22.1% (active); in the test with SNB-19 CNS, 30.4%; in the test with U251 CNS it was 33.6%; with PC-3 prostate, 32%. The growth with SK-MEL-5 melanoma is 19.9%; with UACC-62 melanoma, 35.1%; in the test on LOX IMVI melanoma, 39.3%; with SK-MEL-28 melanoma, 71.3%; in the test on SK-MEL-2 melanoma, 52.8%; with EKVX NSCLC, 38%. Also, the growth with SN12C renal is 45.8%; in the test with UO-31 renal, 39.3%; in the test on TK-10 renal it was 47.7%; in the test with ACHN renal it was 34.4%; with CAKI-1 renal, 31.3%; in the test with A498 renal, -6.52% (active). Further, the results for the growth with CCRF-CEM leukemia and in the test on MOLT-4 leukemia were 23.6% and 31.9%, respectively.

Take `c1cc2c(ccc3[nH]c(-c4ccc5[nH]ncc5c4)c4c(c32)CCCC4)n1`: the growth in the test with HCT-15 colon was 61.6%; in the test with HT29 colon it was 51.7%; in the test on SNB-75 CNS, 62.1%; in the test with SNB-19 CNS, 44.5%; with U251 CNS it was 36.8%; with PC-3 prostate it was 28.4%. Besides, the growth was 61.7% with SK-MEL-5 melanoma; 54.6% in the test on UACC-62 melanoma; 61.5% in the test on LOX IMVI melanoma; 67.3% with SK-MEL-28 melanoma; 83.6% in the test on SK-MEL-2 melanoma; 62.7% in the test with EKVX NSCLC. Besides, the growth in the test with SN12C renal is 46%; with UO-31 renal it was 53.3%; with TK-10 renal, 80.2%; in the test on ACHN renal it was 32.3%; with CAKI-1 renal, 69.8%; in the test with A498 renal, 74.3%. Further, the figures for the growth with CCRF-CEM leukemia and in the test on MOLT-4 leukemia were 13.6% and -0.124% (active), respectively.

With `NC(=O)c1ccc(-c2c3ccccc3cc3c2ccc2ccccc23)cc1`, the growth with HCT-15 colon is 28.3%; in the test with HT29 colon, -19.4% (active); with SNB-75 CNS it was 42.5%; with SNB-19 CNS, 60.9%; in the test on U251 CNS, 42.5%; with PC-3 prostate, 54.4%. The growth in the test on SK-MEL-5 melanoma is 40.8%; with UACC-62 melanoma, 33.4%; with LOX IMVI melanoma, 33.3%; with SK-MEL-28 melanoma, 60%; with SK-MEL-2 melanoma, 43.7%; with EKVX NSCLC, 67.7%. Also, the growth was 72.9% in the test with SN12C renal; 57.5% in the test with UO-31 renal; 70.2% in the test on TK-10 renal; 57.2% in the test on ACHN renal; 61.7% in the test on CAKI-1 renal; 70% in the test on A498 renal. Further, the growth was 37.8% in the test with CCRF-CEM leukemia and 40.5% in the test on MOLT-4 leukemia.

Take `COc1cc2ncnc(Nc3ccc(S(=O)(=O)Nc4cc(C)on4)cc3)c2cc1OCCCN1CCN(c2ccc(F)cc2)CC1`: the growth was 110% with HCT-15 colon; 112% in the test on HT29 colon; 85.4% in the test with SNB-75 CNS; 97.3% in the test with SNB-19 CNS; 93.6% in the test with U251 CNS; 101% in the test with PC-3 prostate. Besides, the growth in the test with SK-MEL-5 melanoma is 103%; with UACC-62 melanoma it was 91%; with LOX IMVI melanoma, 89.8%; in the test with SK-MEL-28 melanoma, 107%; in the test with SK-MEL-2 melanoma, 113%; with EKVX NSCLC it was 109%. Also, the growth in the test with SN12C renal was 100%; in the test on UO-31 renal, 77.5%; with TK-10 renal, 115%; in the test with ACHN renal it was 97.4%; with CAKI-1 renal, 87.7%; in the test with A498 renal, 91.9%. For the same compound, the values for the growth in the test with CCRF-CEM leukemia and with MOLT-4 leukemia were 103% and 102%, respectively.
